Drawing on publication PMC12820563, “FoxP3 forms a head-to-head dimer in vivo and stabilizes its multimerization on adjacent microsatellites”, this text covers binding signal for 35 sequences.

The full ranking holds about 16,000 sequences; the median of “rpm ratio (pull-down/input)” is about 0.94, and the highest 2% start at about 1.7. The entries come from a sample that favours the highest values as a whole.

This assay deals with T1, MBP-FoxP1dN (Mus musculus, UniProt P58462 326-579).
T1 sequence: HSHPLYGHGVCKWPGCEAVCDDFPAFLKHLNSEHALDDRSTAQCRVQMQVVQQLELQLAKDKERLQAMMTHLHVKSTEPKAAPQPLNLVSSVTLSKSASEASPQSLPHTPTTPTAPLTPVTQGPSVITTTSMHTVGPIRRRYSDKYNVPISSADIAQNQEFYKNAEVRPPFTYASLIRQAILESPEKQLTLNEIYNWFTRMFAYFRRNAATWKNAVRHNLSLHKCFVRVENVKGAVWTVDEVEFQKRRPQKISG
Briefly: PD-seq (MBP pull-down with sequencing); 20 mM Tris-HCl pH 7.5, 100 mM NaCl, 1.5 mM MgCl2, 0.4 uM protein, 0.1 uM dsDNA library, 30 min, room temperature, amylose pull-down; high values mean tight binding. The note with it: protein: recombinant; tags: His6-MBP; chain copies: 2; dsDNA, one strand shown. An outline of the steps:
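Binding is reads-per-million enrichment of pull-down over input, with replicates pooled. It comes from 30 min room-temperature incubation in Tris pH 7.5 buffer with NaCl and MgCl2 of 0.4 µM His6-MBP-tagged, N-terminally truncated mouse FoxP3 or FoxP1 fragment from E. coli with 0.1 µM Klenow-filled degenerate double-stranded DNA library, followed by amylose resin capture, three washes and Illumina sequencing of the released DNA.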
As for “GATGATTGTTCTCCCAGCTGATGAATTGTGGGAATCGAGTAAACAAATTTTCCTAATCTTTCTGTTCAAGCGCCATCTAC”, the binding signal was 1.08 RPM ratio (pull-down/input).

Take “GATGATTGTTCTCCCAGCTGATGAATTGTGCCTGTCGAGTAAACAAATTTTCCTAATCTTTCTGTTCAAGCGCCATCTAC”: the binding signal was 0.964 RPM ratio (pull-down/input).

Turning to “GATGATTGTTCTCCCAGCTGATGAATTAGCCGTATCGAGTAAACAAATTTTCCTAATCTTTCTGTTCAAGCGCCATCTAC”, the binding signal was 0.934 RPM ratio (pull-down/input).

For the sequence “GATGATTGTTCTCCCAGCTGATGAATTTCAATAATCGAGTAAACAAATTTTCCTAATCTTTCTGTTCAAGCGCCATCTAC”, the binding signal was 1.31 RPM ratio (pull-down/input).

As for “GATGATTGTTCTCCCAGCTGATGAATTGTATTACTCGAGTAAACAAATTTTCCTAATCTTTCTGTTCAAGCGCCATCTAC”, the binding signal is 1.24 RPM ratio (pull-down/input).

On to “GATGATTGTTCTCCCAGCTGATGAATTTGTACGCTCGAGTAAACAAATTTTCCTAATCTTTCTGTTCAAGCGCCATCTAC”, for which the binding signal was 1.13 RPM ratio (pull-down/input).

Turning to “GATGATTGTTCTCCCAGCTGATGAATTGAATTGATCGAGTAAACAAATTTTCCTAATCTTTCTGTTCAAGCGCCATCTAC”, the binding signal is 0.941 RPM ratio (pull-down/input).

As to “GATGATTGTTCTCCCAGCTGATGAATTTTATATGTCGAGTAAACAAATTTTCCTAATCTTTCTGTTCAAGCGCCATCTAC”, the binding signal was 0.988 RPM ratio (pull-down/input).

“GATGATTGTTCTCCCAGCTGATGAATTTTTATCATCGAGTAAACAAATTTTCCTAATCTTTCTGTTCAAGCGCCATCTAC”: the binding signal is 1.36 RPM ratio (pull-down/input).

As for “GATGATTGTTCTCCCAGCTGATGAATTATCTAGATCGAGTAAACAAATTTTCCTAATCTTTCTGTTCAAGCGCCATCTAC”, the binding signal was 0.863 RPM ratio (pull-down/input).

For the sequence “GATGATTGTTCTCCCAGCTGATGAATTACCAATCTCGAGTAAACAAATTTTCCTAATCTTTCTGTTCAAGCGCCATCTAC”, the binding signal was 0.961 RPM ratio (pull-down/input).

For “GATGATTGTTCTCCCAGCTGATGAATTTTGTTTATCGAGTAAACAAATTTTCCTAATCTTTCTGTTCAAGCGCCATCTAC”, the binding signal was 2.61 RPM ratio (pull-down/input).

For the sequence “GATGATTGTTCTCCCAGCTGATGAATTGTCATATTCGAGTAAACAAATTTTCCTAATCTTTCTGTTCAAGCGCCATCTAC”, the binding signal was 1.17 RPM ratio (pull-down/input).

Consider “GATGATTGTTCTCCCAGCTGATGAATTCCTAACATCGAGTAAACAAATTTTCCTAATCTTTCTGTTCAAGCGCCATCTAC”, for which the binding signal is 1.04 RPM ratio (pull-down/input).

Turning to “GATGATTGTTCTCCCAGCTGATGAATTGTATTTATCGAGTAAACAAATTTTCCTAATCTTTCTGTTCAAGCGCCATCTAC”, the binding signal was 2.72 RPM ratio (pull-down/input).

For “GATGATTGTTCTCCCAGCTGATGAATTACACAAATCGAGTAAACAAATTTTCCTAATCTTTCTGTTCAAGCGCCATCTAC”, the binding signal was 1.77 RPM ratio (pull-down/input).

For “GATGATTGTTCTCCCAGCTGATGAATTGTTGTATTCGAGTAAACAAATTTTCCTAATCTTTCTGTTCAAGCGCCATCTAC”, the binding signal is 2.21 RPM ratio (pull-down/input).

In the case of “GATGATTGTTCTCCCAGCTGATGAATTGTGTTGATCGAGTAAACAAATTTTCCTAATCTTTCTGTTCAAGCGCCATCTAC”, the binding signal is 2.46 RPM ratio (pull-down/input).

For “GATGATTGTTCTCCCAGCTGATGAATTGGTATTATCGAGTAAACAAATTTTCCTAATCTTTCTGTTCAAGCGCCATCTAC”, the binding signal is 1.9 RPM ratio (pull-down/input).

On to “GATGATTGTTCTCCCAGCTGATGAATTTGCCGGATCGAGTAAACAAATTTTCCTAATCTTTCTGTTCAAGCGCCATCTAC”, for which the binding signal was 0.839 RPM ratio (pull-down/input).

Regarding “GATGATTGTTCTCCCAGCTGATGAATTCCTGTTATCGAGTAAACAAATTTTCCTAATCTTTCTGTTCAAGCGCCATCTAC”, the binding signal is 1.65 RPM ratio (pull-down/input).

On to “GATGATTGTTCTCCCAGCTGATGAATTGAGTATATCGAGTAAACAAATTTTCCTAATCTTTCTGTTCAAGCGCCATCTAC”, for which the binding signal was 1.1 RPM ratio (pull-down/input).

For “GATGATTGTTCTCCCAGCTGATGAATTAAAAAAATCGAGTAAACAAATTTTCCTAATCTTTCTGTTCAAGCGCCATCTAC”, the binding signal is 1.04 RPM ratio (pull-down/input).

On to “GATGATTGTTCTCCCAGCTGATGAATTTTGCATTTCGAGTAAACAAATTTTCCTAATCTTTCTGTTCAAGCGCCATCTAC”, for which the binding signal was 1.29 RPM ratio (pull-down/input).

On to “GATGATTGTTCTCCCAGCTGATGAATTCGTTGTATCGAGTAAACAAATTTTCCTAATCTTTCTGTTCAAGCGCCATCTAC”, for which the binding signal is 1.3 RPM ratio (pull-down/input).

“GATGATTGTTCTCCCAGCTGATGAATTAGCAACTTCGAGTAAACAAATTTTCCTAATCTTTCTGTTCAAGCGCCATCTAC”: the binding signal was 1.12 RPM ratio (pull-down/input).

For the sequence “GATGATTGTTCTCCCAGCTGATGAATTCCTAGGTTCGAGTAAACAAATTTTCCTAATCTTTCTGTTCAAGCGCCATCTAC”, the binding signal is 0.762 RPM ratio (pull-down/input).

As to “GATGATTGTTCTCCCAGCTGATGAATTGAACTAATCGAGTAAACAAATTTTCCTAATCTTTCTGTTCAAGCGCCATCTAC”, the binding signal is 0.992 RPM ratio (pull-down/input).

Take “GATGATTGTTCTCCCAGCTGATGAATTAATAATCTCGAGTAAACAAATTTTCCTAATCTTTCTGTTCAAGCGCCATCTAC”: the binding signal is 1.06 RPM ratio (pull-down/input).

Turning to “GATGATTGTTCTCCCAGCTGATGAATTTGTTTTATCGAGTAAACAAATTTTCCTAATCTTTCTGTTCAAGCGCCATCTAC”, the binding signal is 1.78 RPM ratio (pull-down/input).

“GATGATTGTTCTCCCAGCTGATGAATTTCTGTGCTCGAGTAAACAAATTTTCCTAATCTTTCTGTTCAAGCGCCATCTAC”: the binding signal is 0.877 RPM ratio (pull-down/input).

On to “GATGATTGTTCTCCCAGCTGATGAATTACCAATTTCGAGTAAACAAATTTTCCTAATCTTTCTGTTCAAGCGCCATCTAC”, for which the binding signal was 1.13 RPM ratio (pull-down/input).

For “GATGATTGTTCTCCCAGCTGATGAATTGTTATGTTCGAGTAAACAAATTTTCCTAATCTTTCTGTTCAAGCGCCATCTAC”, the binding signal was 2.01 RPM ratio (pull-down/input).

Consider “GATGATTGTTCTCCCAGCTGATGAATTACTAATTTCGAGTAAACAAATTTTCCTAATCTTTCTGTTCAAGCGCCATCTAC”, for which the binding signal is 1.25 RPM ratio (pull-down/input).

Take “GATGATTGTTCTCCCAGCTGATGAATTGCATTGTTCGAGTAAACAAATTTTCCTAATCTTTCTGTTCAAGCGCCATCTAC”: the binding signal was 1.43 RPM ratio (pull-down/input).
